# An excerpt weighted towards active compounds, which were near 21% of everything screened.
# CHX counter – affects cycloheximide protein synthesis inhibition readout, counter-screen | cell reporter, cycloheximide protein synthesis inhibition counterscreen | max response, % | 300,000 tested, 12% active; in the data active = max response mostly above about 13%, no sharp cut-off; inactive = mostly below about 14%; note: read at 38.3 µM for the half of the compounds with a filed dose; 0% is about no effect
# Shiga toxin inh – blocks Shiga toxin action in Vero cells; inhibition, % at 38.7 µM; AID 2315; 290,000 tested, 9.2% active; Vero cells, Shiga toxin protein synthesis inhibition reporter; in the data active = inhibition mostly above about 28%, no sharp cut-off; inactive = mostly below about 43%; note: 0% is about no effect
# FBPA Giardia inh – blocks Giardia fructose-bisphosphate aldolase activity; Potency, µM (doses to about 59.6 µM), inactives show at the top dose activity, negative = inhibition, actives largely listed as inhibitors; A8B2U2; 290,000 tested, 0.71% active; purified Giardia FBPA; note: potency is the fitted concentration of half-maximal effect; % is set by controls: 0 for no effect and ±100 for the full control effect; nearly all actives have a fitted effect of over 55% in size
# Target sequence (A8B2U2 whole entry, looked up): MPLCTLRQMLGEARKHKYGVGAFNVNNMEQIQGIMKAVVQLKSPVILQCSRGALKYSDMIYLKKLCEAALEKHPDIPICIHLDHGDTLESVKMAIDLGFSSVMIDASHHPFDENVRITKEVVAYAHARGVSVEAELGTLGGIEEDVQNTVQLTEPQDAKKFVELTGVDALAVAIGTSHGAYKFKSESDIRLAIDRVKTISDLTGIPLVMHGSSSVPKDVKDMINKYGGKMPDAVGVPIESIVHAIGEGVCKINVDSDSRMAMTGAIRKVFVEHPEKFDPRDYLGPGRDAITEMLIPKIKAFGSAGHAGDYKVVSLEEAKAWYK
#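 Giardia FBPA (40 nM reagent) was preincubated 10 min at RT with compound (up to 57.5 uM final), then substrate plus GAPDH/TPI/NAD/arsenate coupling system with diaphorase/resazurin was added; resorufin fluorescence (525/598 nm) was read after 20 min.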
# Pf growth 48h – inhibits P. falciparum growth in the first generation, 48 h; P. falciparum luciferase growth in erythrocytes, 48 h; Potency, µM (doses to about 28.7 µM), for the others: at the highest dose activity change, negative = inhibition, hits mostly inhibitors; 310,000 tested, 5.9% active; AID 504832; note: potency is the fitted concentration of half-maximal effect; % is set by controls: 0 for no effect and ±100 for the full control effect
#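 In quantitative HTS format, infected erythrocytes bearing luciferase-reporter parasites were treated for a single generation at 37 C. Luminescence after adding detection reagent served as the growth measure.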
# Pf growth 96h – inhibits malaria parasite growth, 96 h; 320,000 tested, 6.9% active; Potency, µM (series often up to 28.7 µM), without a hit: top-dose activity change, negative = inhibition, usual class: inhibitors; AID 504834; P. falciparum luciferase reporter growth, 96 h; note: potency is the fitted concentration of half-maximal effect; % is set by controls: 0 for no effect and ±100 for the full control effect
#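 Two-generation exposure (96 h) targets delayed-death phenotype. Reporter parasites carrying integrated firefly luciferase, in red cells at 2% hematocrit and 0.05% parasitemia final, kept at 37 C, 5% CO2; luminescence loss indicates inhibition.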
# NS1 function inh – inhibitors of influenza NS1 protein function; 270,000 tested, 0.4% active; AID 2326; Potency, µM (doses to about 46.1 µM), inactives show top-dose activity, positive = more growth; calls by dose curve; note: potency is the fitted concentration of half-maximal effect; actives are rising curves; nearly all actives have a fitted effect of over 50% in size
#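 Compounds were scored for reversing the slow growth caused by influenza A NS1 in S. cerevisiae, measured by optical density at 600 nm. Assay medium contained 2% galactose at pH 6.0; NS1-free yeast of the same strain were the positive control.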
# Numbers without * were called inactive; i = inactive; ? = inconclusive; . = not tested or not shown; [ ] = dose if it differs, or a comment. Unless noted, calls come from the whole dose curve; as a rule, active = well fitted curve in the direction sought with a large enough effect; inconclusive = small, poorly fitted or top-dose-only effect, or another doubt; inactive = no such curve, though single readings can be large; an effect the other way counts as inactive or inconclusive.
SMILES,CHX counter,Shiga toxin inh,FBPA Giardia inh,Pf growth 48h,Pf growth 96h,NS1 function inh
CCN(CC)Cc1c(O)ccc2cc(-c3nc4ccccc4n3C)c(=O)oc12,11*,9,-13%,39%,-5%,5%
C=CCC(O)(CC=C)CNC(=O)C1CCC(=O)N(CCCc2ccccc2)C1 (stereo unspecified),-4,1,-4%,15%,4%,13%
Cc1c(Cl)cnc(NC(=O)CSc2nnc3ccccn23)c1Cl,22*,84*,0%,51%,.,10%
CCn1c(C(=O)N2CCC(C(=O)N3CCC4(CC3)OCCO4)CC2)cc2sccc21,9,-3,1%,0%,-5%,0%
COc1cc(C(=O)Nc2cccc(-c3nc4cc(C)ccc4o3)c2)cc(OC)c1OC,17*,81*,0%,5%,-6%,29%
Fc1ccc2c(c1)C1C=CCC1C(c1cc3c(cc1Br)OCO3)N2 (stereo unspecified),0,-2,-7%,5.2µM*,4%,3%
COC(=O)c1cc(OC)c(OC)cc1NC(=O)c1cc(-c2ccccc2)nc2ccccc12,0,-4,-3%,0%,-1%,0%
Cc1ccc(NC(=O)c2cc([N+](=O)[O-])ccc2N2CCOCC2)cc1S(=O)(=O)N1CCOCC1,-3,10,.,?,?,2%
CC(=O)Nc1ccn(-c2ccccc2)n1,31*,52*,0%,23%,?,2%
CN(C)C(CNC(=S)Nc1ccccc1Cl)c1cccnc1 (stereo unspecified),5,-4,0%,-9%,-4%,.
CC(OC(=O)c1ccc(Cl)c(S(N)(=O)=O)c1)C(=O)NCC1CCCCC1 (stereo unspecified),.,.,.,2%,0%,.
O=C(CCCC(=O)c1ccccc1)Nc1ccc(O)cc1,-4,-14,18%,-15%,10µM*,-2%
CCN(CC)S(=O)(=O)c1cccc(NC(=O)Nc2cccc(C(F)(F)F)c2)c1,5,-7,-2%,.,4.1µM*,19%
O=C(CN1CCN(C/C=C/c2ccccc2)CC1)Nc1cc([N+](=O)[O-])ccc1Cl,-5,-10,-20%,?,?,-33%
CN(C)S(=O)(=O)c1ccc(NC(=O)N2CCN(c3cccc(C(F)(F)F)c3)CC2)cc1,4,15,-9%,12µM*,12µM*,5%
CS(=O)(=O)c1ccc(C(=O)N2CCN(C(=O)c3ccco3)CC2)cc1,.,.,.,-16%,1%,.
CC(=O)Nc1ccc(OC(=O)c2cccs2)cc1,34*,71*,-1%,16%,.,-5%
Cc1ccc2nc(N3C(=O)C(O)=C(C(=O)c4cc5ccccc5o4)C3c3cccs3)sc2c1 (stereo unspecified),62*,98*,-30%,147%,87%,0%
CN(C)C1C(=O)C(C(N)=O)=C(O)[C@@]2(O)C(=O)C3=C(O)c4c(O)ccc(Cl)c4C(O)[C@H]3C[C@@H]12 (stereo partly specified),.,.,-15%,.,.,.
CC(C)OC(=O)c1c(N)sc2c1CCCC2,.,.,.,.,.,-35%
CC(=O)Nc1ccc(/C=N/Nc2nc3ccccc3s2)cc1,54*,72*,-1%,51%,422%,3%
CC(=O)Nc1cccc(OCCCNS(=O)(=O)c2ccc(C#N)cc2)c1,-2,-18,.,?,-6%,4%
COCCN1CCN(C(=O)C2CCC(=O)N(Cc3ccccc3OC)C2)CC1 (stereo unspecified),-6,26,.,2%,?,9%
C=CCn1c(SCc2csc(C)n2)nc2sc3c(c2c1=O)CCCC3,1,-10,4%,.,-88%,12%
COc1ccc(S(=O)(=O)N2CCN(C)CC2)cc1C(=O)Nc1ccccc1,-2,-5,5%,14%,?,12%
SMILES,CHX counter,Shiga toxin inh,FBPA Giardia inh,Pf growth 48h,Pf growth 96h,NS1 function inh
OCCN(C=NC1=NN(c2cccc(C(F)(F)F)c2)CC1)CCO,-2,-13,0%,61%,410%,-73%
Cc1ccc(C)c(Nc2cc(C)nc3ncnn23)c1,-3,.,0%,100%,?,7%
Cc1nc2ccccc2c(=O)n1CCc1ccc(O)cc1,12,-5,3%,4%,-4%,-2%
COC(=O)c1ccccc1NC(=S)NC(=O)c1ccccc1,9.0*,49,-4%,57%,39%,-8%
CCC1CCC(C(=O)NC(CCSC)C(=O)NCCN(CC(C)C)CC(C)C)CC1 (stereo unspecified),3,10,2%,-26%,15µM*,.
CCOC(=O)N1CCC(NC(=O)CCC(=O)N2CCOc3ccccc32)CC1,7,4,1%,37%,?,?
Cc1cc(N2CCOCC2)ccc1/C=C1\SC(=O)N(C(C)C)C1=O,39*,74,-4%,111%,203%,5%
Cc1ccc(S(=O)(=O)N2CCOCC2)cc1C(=O)Nc1ccccc1F,1,-2,0%,8%,-8%,-7%
COc1ccccc1/C=C/c1nc(C#N)c(N(C)C)o1,33*,87*,5%,80%,?,0%
Cc1ccc(N(C)S(=O)(=O)c2cccc(C(=O)Nc3nnc(C4CC4)s3)c2)cc1,-2,-9,10%,24%,-16%,.
COCCN1CC(=O)N2C(c3cccc(OC)c3)c3[nH]c4ccccc4c3C[C@H]2C1=O (stereo partly specified),-1,-7,4%,12µM*,?,-2%
COc1ccc(CN(C(=O)c2oc3cc(C)c(C)cc3c2C)C2CCS(=O)(=O)C2)cc1OC (stereo unspecified),-2,1,.,?,2.9µM*,-12%
CN(C(=O)C1CCCC1)C1CCS(=O)(=O)C1 (stereo unspecified),.,.,.,13%,2%,.
CC(=O)N1CC[C@@H]2CC(=O)CC[C@@H]21,1,i,0%[136 µM],.,.,.
CCOC(=O)c1c(NC(=O)CN2CCCc3ccccc32)sc(C)c1C,34*,38,-1%,?,?,4%
CN(C)c1ccc(C(=O)NCC2CCCO2)cc1 (stereo unspecified),43*,64*,1%,269%,?,6%
Clc1ccc(OCc2nc(-c3ccncc3)no2)c(Br)c1,40*,71*,5%,121%,10%,-52%
Cc1cc(C)cc(NC(=O)CCCn2nc(C)c3c(C)n(-c4ccccc4)nc3c2=O)c1,-2,-2,11%,9%,13µM*,2%
Cc1ccc(S(=O)(=O)NC(=O)NCC2CCN(S(=O)(=O)c3ccccc3)CC2)cc1,2,1,-5%,20%,42%,3%
CC12C=C(/C=C/C=C/c3ccco3)C(C)(C1)C(/C=C/c1ccco1)CC2=O (stereo unspecified),.,.,-1%[12.9 µM],.,.,.
CCCN1CCC(=O)N(C(CSc2ccc(Br)cc2)Cc2ccccc2)CC1 (stereo unspecified),-5,-10,0%,.,.,.
CCc1ccc(-c2cc(C(=O)N/N=C/c3ccco3)[nH]n2)cc1,-4,-9,1%,7%,-13%,.

# Assay outcomes as filed in PubChem.
